Laboratory results reported in PubChem BioAssay (Tox21).
Results filed as inconclusive are left out. Calls of active or inactive are those of the source. Unless noted, the call rests on the fitted dose curve; in most records, active means well fitted curve in the direction sought with a large enough effect in the repeat runs; inconclusive means weak or mixed curves; inactive means no such curve, though single readings can be large; an effect the other way counts as inactive or inconclusive.

How the values were obtained:
[1] = qHTS assay to identify small molecule agonists of the androgen receptor (AR) signaling pathway in the presence of an antagonist - cell viability counter screen (AID 1259379);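 further: MDA-kb2 human breast cancer cells carrying an MMTV luciferase reporter; series mostly up to about 92 µM; nearly all actives have a fitted effect of over 25% in size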
Procedure, shortened: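 MDA-kb2 cells (MMTV-luciferase, AR/GR), 3,000/well, 5 h attachment, then 3.0 µM nilutamide (final) and compounds at 15 concentrations. Viability by CellTiter-Fluor fluorescence after 16 h at 37 °C, 0% CO2, in the reporter wells.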

[2] = qHTS assay to identify small molecule agonists of the estrogen receptor beta (ER-beta) signaling pathway - cell viability counter screen (AID 1259380); further: nearly all actives have a fitted effect of over 30% in size
Procedure, shortened: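 ER-beta-UAS-bla HEK293T cells in medium with 2% charcoal-stripped FBS, pre-incubated 6 hr, then treated 16 hr at 37C. Cytotoxicity read in the same wells by CellTiter-Glo luminescence after 30 min at room temperature.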

[3] = qHTS assay to identify small molecule antagonists of the estrogen receptor beta (ER-beta) signaling pathway - cell viability counter screen (AID 1259382); further: series mostly up to about 92 µM; nearly all actives have a fitted effect of over 55% in size
Procedure, shortened: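 ER-beta-UAS-bla HEK293T cells in 2% charcoal-stripped FBS medium, treated with compound plus 1 nM 17-beta-estradiol for 16 h at 37C. Viability read by CellTiter-Glo luminescence after 30 min at room temperature in the same wells.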

[4] = target: Estrogen receptor (Homo sapiens) (UniProt P03372); test: qHTS assay to identify small molecule agonists of the estrogen receptor alpha (ER-alpha) signaling pathway in the presence of an antagonist (AID 1259383; calls by dose curve; further: top concentration of the series differs between compounds; nearly all actives have a fitted effect of over 15% in size)
Procedure, shortened: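 VM7Luc4E2 cells express endogenous full-length ER-alpha with an ERE-luciferase reporter and were hormone-deprived for 5 days. Compounds at 15 concentrations were added with 10.0nM ICI-182,780 for 22hr at 37C. Luminescence was read with ONE-Glo.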

[5] = qHTS assay to identify small molecule agonists or antagonists of the thyroid stimulating hormone receptor (TSHR) signaling pathway - wild type cell line counter screen (AID 1259384; calls by dose curve)
Procedure, shortened: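 Wild-type HEK293 cells were plated 18 h at 37 C/5% CO2, pin-dosed with compound plus Ro20-1724 medium, held 30 min at room temperature, then given cAMP-d2 and anti-cAMP-cryptate; fluorescence was read after 1 h. Fifteen concentrations, triplicate.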

[6] = target: Thyrotropin receptor (Homo sapiens) (UniProt P16473); test: qHTS assay to identify small molecule antagonists of the thyroid stimulating hormone receptor (TSHR) signaling pathway (AID 1259385; calls by dose curve; further: nearly all actives have a fitted effect of over 20% in size)
Procedure, shortened: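 TSHR-HEK293 cells were plated and held 18 h at 37C/5% CO2, then given compound plus Ro20-1724 and stimulated with TSH at 1.5 ng/mL final. After 30 min at room temperature, cAMP was detected with cAMP-d2/anti-cAMP-cryptate (1 h) by fluorescence.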

[7] = qHTS assay to identify small molecule agonists of the estrogen receptor alpha (ER-alpha) signaling pathway in the presence of an antagonist - cell viability counter screen (AID 1259386);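 further: series mostly up to about 92 µM; cells exposed to compounds for 22 h at 37 °C before the viability read; nearly all actives have a fitted effect of over 30% in size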
Procedure, shortened: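 Cell viability in VM7Luc4E2 cells (endogenous full-length ER-alpha) measured by CellTiter-Fluor fluorescence in the same wells as the luciferase screen. Cells pre-cultured 5 days in charcoal-stripped serum, then treated 22 h with compounds at 15 concentrations plus 10.0nM ICI-182,780.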

[8] = target: Progesterone receptor (Homo sapiens) (UniProt P06401); test: qHTS assay to identify small molecule agonists of the progesterone receptor (PR) signaling pathway (AID 1346784; calls by dose curve; further: nearly all actives have a fitted effect of over 30% in size)
Procedure, shortened: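 Using charcoal-stripped serum (2%) to limit endogenous steroids, PR-UAS-bla HEK 293T cells received compounds for 16 hr at 37C after 6 hr plating; beta-lactamase FRET fluorescence was recorded following 2 hr substrate loading at room temperature.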

[9] = target: Progesterone receptor (Homo sapiens) (UniProt P06401); test: qHTS assay to identify small molecule antagonists of the progesterone receptor (PR) signaling pathway (AID 1346795; active means well fitted inhibition curve with a large enough effect in the signal ratio in the repeat runs, not every such curve was filed as active; the % refers to the signal ratio)
Procedure, shortened: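 Inhibition of R5020-induced (1 nM final) beta-lactamase reporter signal in PR-UAS-bla HEK293T cells was scored by FRET fluorescence after overnight (16 hr) compound treatment.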

[10] = qHTS assay to identify small molecule antagonists of the progesterone receptor (PR) signaling pathway - cell viability counter screen (AID 1346798); further: series mostly up to about 92 µM; nearly all actives have a fitted effect of over 50% in size
Procedure, shortened: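 ATP content as viability readout: CellTiter-Glo luminescence, 30 min room temperature, in PR-UAS-bla HEK293T cells after 16 hr compound/R5020 treatment at 37C and 5% CO2.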

[11] = qHTS assay to identify small molecule antagonists of the TGF-beta/Smad signaling pathway - cell viability counter screen (AID 1346824); further: nearly all actives have a fitted effect of over 50% in size
Procedure, shortened: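 SBE-bla HEK 293T cells were plated overnight at 37 C, then given compounds in DMSO plus TGF-beta1 (added as 0.25 ng/mL solution) for 5 hr. After the bla read, CellTiter-Glo was added to the same wells and luminescence read after 30 min at room temperature.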

[12] = qHTS assay to identify small molecule agonists of the TGF-beta/Smad signaling pathway - cell viability counter screen (AID 1346829); further: top concentration of the series differs between compounds; nearly all actives have a fitted effect of over 45% in size
Procedure, shortened: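 CellTiter-Glo luminescence readout; SBE-bla HEK 293T cells, overnight plating, compound 5 hr at 37 C/5% CO2, then bla substrate 2 hr RT, then CellTiter-Glo 30 min RT.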

[13] = qHTS assay to identify small molecule agonists of the TGF-beta/Smad signaling pathway (AID 1346859; active means well fitted activation curve with a large enough effect in the signal ratio in the repeat runs, not every such curve was filed as active; the % refers to the signal ratio; further: series mostly up to about 77 µM)
Procedure, shortened: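 Stable Smad binding element-beta-lactamase HEK 293T cells; 5 hr compound exposure at 37 C under 5% CO2; 2 hr room-temperature substrate step; fluorescence excited at 405 nm, collected at 460 nm and 530 nm.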

[14] = target: Thyrotropin-releasing hormone receptor (Homo sapiens) (UniProt P34981); test: qHTS assay to identify small molecule antagonists of the thyrotropin-releasing hormone receptor (TRHR) signaling pathway (AID 1346877; active means well fitted inhibition curve with a large enough effect in the repeat runs, not every such curve was filed as active; further: series mostly up to about 51 µM)
Procedure, shortened: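 TRHR-expressing HEK293 cells loaded with calcium dye for 2 h at 37 C; compounds pre-incubated 5 min at room temperature before TRH challenge at 1 nM final. Intracellular calcium fluorescence read kinetically for 3 min; 15 concentrations in triplicate.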

[15] = Human pregnane X receptor (PXR) small molecule agonists, qHTS cell viability counter screen (AID 1346977); further: nearly all actives have a fitted effect of over 50% in size
Procedure, shortened: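 Readout is CellTiter-Fluor fluorescence from PXR-Luc HepG2 cells. Plated cells rested 5hr, then were treated with compounds for 24hr at 37C and 5% CO2, with reagent present during the last hour.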

[16] = target: Estrogen receptor beta (Homo sapiens) (UniProt Q92731); test: qHTS assay to identify small molecule antagonists of the estrogen receptor beta (ER-beta) signaling pathway (AID 1259378; active means well fitted inhibition curve with a large enough effect in the signal ratio in the repeat runs, not every such curve was filed as active; the % refers to the signal ratio)
Procedure, shortened: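 ER-beta-UAS-bla HEK293T (GripTite) cells in 2% charcoal-stripped FBS medium were preincubated 6 hr at 37C, dosed with compound, then stimulated with 1 nM E2 (final) for 16 hr; beta-lactamase reporter read by B/G FRET fluorescence after 2 hr substrate loading.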

[17] = qHTS assay to identify small molecule agonists of the progesterone receptor (PR) signaling pathway - cell viability counter screen (AID 1346799; calls by dose curve; further: nearly all actives have a fitted effect of over 45% in size)
Procedure, shortened: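 Cytotoxicity in PR-bla HEK293T cells: 16 h compound, 37C; CellTiter-Glo added post-FRET read; luminescence after 30 min RT.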

[18] = target: Thyrotropin-releasing hormone receptor (Homo sapiens) (UniProt P34981); test: qHTS assay to identify small molecule agonists of the thyrotropin-releasing hormone receptor (TRHR) signaling pathway (AID 1346891; calls by dose curve; further: series mostly up to about 58 µM)
Procedure, shortened: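 In 1536-format, 1500 TRHR-Hek293 cells per well grew 18 h, took up calcium dye for 2 h at 37 °C, received compound, and were read kinetically; 15-point titrations, triplicates.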
On the % scale 0 is the no-effect control and ±100 the full control effect.

Sequence of Thyrotropin-releasing hormone receptor (Homo sapiens) (P34981 whole entry, looked up): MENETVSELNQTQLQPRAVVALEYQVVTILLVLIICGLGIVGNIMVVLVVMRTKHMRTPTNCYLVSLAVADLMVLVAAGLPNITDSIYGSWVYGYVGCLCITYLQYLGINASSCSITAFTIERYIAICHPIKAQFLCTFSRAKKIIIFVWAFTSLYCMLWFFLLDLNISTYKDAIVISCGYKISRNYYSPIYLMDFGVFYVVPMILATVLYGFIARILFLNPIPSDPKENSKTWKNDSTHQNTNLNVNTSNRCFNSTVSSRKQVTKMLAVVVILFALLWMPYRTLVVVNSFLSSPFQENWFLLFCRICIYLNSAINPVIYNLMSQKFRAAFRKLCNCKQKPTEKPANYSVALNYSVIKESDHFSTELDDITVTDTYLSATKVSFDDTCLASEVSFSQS
Sequence of Estrogen receptor (Homo sapiens) (P03372 whole entry, looked up): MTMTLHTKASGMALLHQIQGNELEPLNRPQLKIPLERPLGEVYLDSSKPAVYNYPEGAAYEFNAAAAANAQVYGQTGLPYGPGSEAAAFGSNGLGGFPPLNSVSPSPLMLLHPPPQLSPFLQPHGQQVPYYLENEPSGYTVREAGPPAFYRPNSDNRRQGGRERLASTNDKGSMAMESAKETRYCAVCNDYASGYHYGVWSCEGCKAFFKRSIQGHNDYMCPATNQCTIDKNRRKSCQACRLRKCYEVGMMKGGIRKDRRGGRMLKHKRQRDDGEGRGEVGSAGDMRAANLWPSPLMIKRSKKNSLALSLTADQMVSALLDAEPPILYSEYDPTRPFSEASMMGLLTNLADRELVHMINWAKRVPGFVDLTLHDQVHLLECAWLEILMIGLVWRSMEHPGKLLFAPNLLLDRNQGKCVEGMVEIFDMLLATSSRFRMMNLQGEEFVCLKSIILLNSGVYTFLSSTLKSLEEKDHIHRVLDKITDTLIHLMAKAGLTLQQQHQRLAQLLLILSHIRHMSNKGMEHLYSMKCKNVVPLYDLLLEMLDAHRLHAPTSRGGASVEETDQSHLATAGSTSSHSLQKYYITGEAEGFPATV
Sequence of Progesterone receptor (Homo sapiens) (P06401 whole entry, looked up): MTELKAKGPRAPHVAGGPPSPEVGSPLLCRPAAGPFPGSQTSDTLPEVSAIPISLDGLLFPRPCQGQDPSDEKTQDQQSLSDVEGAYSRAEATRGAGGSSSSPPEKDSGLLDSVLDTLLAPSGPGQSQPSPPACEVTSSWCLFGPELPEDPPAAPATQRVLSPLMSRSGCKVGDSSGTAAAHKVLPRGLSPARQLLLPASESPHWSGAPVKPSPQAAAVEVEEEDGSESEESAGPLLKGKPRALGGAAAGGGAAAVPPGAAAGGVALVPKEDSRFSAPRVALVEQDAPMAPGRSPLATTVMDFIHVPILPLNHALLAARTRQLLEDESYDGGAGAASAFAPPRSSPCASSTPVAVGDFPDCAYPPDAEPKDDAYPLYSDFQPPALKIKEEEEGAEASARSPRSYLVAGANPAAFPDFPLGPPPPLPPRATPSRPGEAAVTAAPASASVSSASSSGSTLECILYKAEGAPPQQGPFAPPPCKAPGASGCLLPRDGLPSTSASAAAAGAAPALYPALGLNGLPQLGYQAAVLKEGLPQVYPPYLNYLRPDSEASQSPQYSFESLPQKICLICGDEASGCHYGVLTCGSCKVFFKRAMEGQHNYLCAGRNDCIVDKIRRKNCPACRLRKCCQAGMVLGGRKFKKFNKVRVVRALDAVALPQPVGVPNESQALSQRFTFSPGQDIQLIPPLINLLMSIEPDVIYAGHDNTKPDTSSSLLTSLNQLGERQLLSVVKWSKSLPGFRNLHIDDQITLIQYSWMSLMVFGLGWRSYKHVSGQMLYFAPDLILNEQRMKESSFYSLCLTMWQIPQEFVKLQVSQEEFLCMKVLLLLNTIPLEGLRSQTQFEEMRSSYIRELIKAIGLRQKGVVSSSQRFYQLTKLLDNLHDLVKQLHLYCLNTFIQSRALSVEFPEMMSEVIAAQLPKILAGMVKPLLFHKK
Sequence of Thyrotropin receptor (Homo sapiens) (P16473 whole entry, looked up): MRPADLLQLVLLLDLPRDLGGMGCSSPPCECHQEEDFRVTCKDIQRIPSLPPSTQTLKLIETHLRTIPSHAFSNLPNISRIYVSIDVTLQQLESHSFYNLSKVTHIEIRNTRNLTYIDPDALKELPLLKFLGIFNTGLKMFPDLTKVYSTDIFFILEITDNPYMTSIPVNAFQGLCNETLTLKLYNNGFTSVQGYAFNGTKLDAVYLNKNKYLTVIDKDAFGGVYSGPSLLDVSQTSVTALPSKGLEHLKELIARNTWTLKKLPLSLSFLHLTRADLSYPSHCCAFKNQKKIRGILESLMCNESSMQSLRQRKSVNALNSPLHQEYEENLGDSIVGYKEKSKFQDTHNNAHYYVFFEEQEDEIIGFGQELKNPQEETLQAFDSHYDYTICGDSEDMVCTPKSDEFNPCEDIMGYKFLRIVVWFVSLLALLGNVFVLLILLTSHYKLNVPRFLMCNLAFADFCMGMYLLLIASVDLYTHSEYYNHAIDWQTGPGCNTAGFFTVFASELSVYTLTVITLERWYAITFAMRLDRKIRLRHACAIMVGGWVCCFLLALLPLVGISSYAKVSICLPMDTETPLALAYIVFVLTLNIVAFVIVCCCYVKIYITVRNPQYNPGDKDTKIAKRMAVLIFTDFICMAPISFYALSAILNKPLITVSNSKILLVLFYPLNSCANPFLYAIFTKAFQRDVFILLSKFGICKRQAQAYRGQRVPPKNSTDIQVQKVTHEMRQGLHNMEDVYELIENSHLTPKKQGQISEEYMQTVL
Sequence of Estrogen receptor beta (Homo sapiens) (Q92731 whole entry, looked up): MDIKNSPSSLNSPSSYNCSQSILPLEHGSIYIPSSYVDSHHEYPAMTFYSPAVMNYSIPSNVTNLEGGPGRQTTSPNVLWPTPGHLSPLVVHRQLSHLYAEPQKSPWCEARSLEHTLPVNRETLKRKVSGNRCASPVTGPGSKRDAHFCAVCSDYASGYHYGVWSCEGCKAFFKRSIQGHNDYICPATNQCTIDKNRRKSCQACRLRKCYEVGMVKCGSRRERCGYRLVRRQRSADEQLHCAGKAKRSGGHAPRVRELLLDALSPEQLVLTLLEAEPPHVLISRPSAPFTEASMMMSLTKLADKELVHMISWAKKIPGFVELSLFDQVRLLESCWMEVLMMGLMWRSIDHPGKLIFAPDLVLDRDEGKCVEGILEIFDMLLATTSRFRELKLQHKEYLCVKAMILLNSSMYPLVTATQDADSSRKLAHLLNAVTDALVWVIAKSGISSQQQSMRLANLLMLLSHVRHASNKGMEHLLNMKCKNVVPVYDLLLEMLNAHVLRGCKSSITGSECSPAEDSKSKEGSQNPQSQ

O=C(CCl)NCO
inactive: Potency [1] | Potency [2] | Potency [3] | Potency [4] | outcome [5] | outcome [6] | Potency [7] | Potency [8] | Potency [9] | Potency [10] | outcome [11] | Potency [12] | outcome [13] | Potency [14] | Potency [15]

N=C(N)[Se]
inactive: outcome [16] | Potency [1] | Potency [3] | Potency [4] | outcome [5] | outcome [6] | Potency [8] | Potency [9] | Potency [10] | Potency [17] | outcome [11] | Potency [12] | outcome [13] | Potency [15]

CCCN1CCC[C@@H]2Cc3nc(N)ncc3C[C@H]21
inactive: Potency [1] | Potency [2] | Potency [3] | Potency [4] | outcome [5] | outcome [6] | Potency [7] | Potency [8] | Potency [9] | Potency [10] | Potency [17] | outcome [11] | Potency [12] | outcome [13] | Potency [14] | outcome [18]

O=c1[nH]c2ccccc2o1
inactive: Potency [1] | Potency [2] | Potency [3] | outcome [5] | outcome [6] | Potency [7] | Potency [8] | Potency [9] | Potency [10] | Potency [12] | outcome [13] | outcome [18]

BrCc1ccc(Br)cc1
inactive: Potency [1] | Potency [2] | Potency [3] | Potency [4] | outcome [5] | outcome [6] | Potency [7] | Potency [17] | outcome [11] | Potency [12] | outcome [13] | outcome [18]

CCC(=O)OC1(c2ccccc2)CCN(C)CC1
inactive: Potency [1] | Potency [2] | Potency [3] | outcome [5] | outcome [6] | Potency [7] | Potency [8] | Potency [9] | Potency [10] | Potency [17] | outcome [11] | Potency [12] | outcome [18]

CCCCCCC(=O)CCCCCC/C=C/C[C@@H](O)[C@H](O)[C@@](N)(CO)C(=O)O
inactive: activity change, negative = cytotoxicity [1] 2.63% [at 19 µM] | activity change, negative = cytotoxicity [2] -0.265% [at 19 µM] | activity change, negative = cytotoxicity [3] 5.36% [at 19 µM] | activation [4] -1.01% [at 19 µM] | cAMP activity change [5] 0.106% [at 18.9 µM] | activity change, negative = inhibition [6] -2.59% [at 19 µM] | activity change, negative = cytotoxicity [7] -0.798% [at 19 µM] | activation [8] -0.536% [at 19 µM] | activity change, negative = inhibition [9] 0.638% [at 18.9 µM] | activity change, negative = cytotoxicity [10] -9.78% [at 18.9 µM] | activity change, negative = cytotoxicity [17] -2.82% [at 19 µM] | viability change, negative = cytotoxic [11] -3.48% [at 15.8 µM] | activity change, negative = cytotoxicity [12] 4.19% [at 15.8 µM] | activation [13] -6.21% [at 15.8 µM] | activation [18] 0.008% [at 11.8 µM] | activity change, negative = cytotoxicity [15] 6.98% [at 19 µM]

CC(C)(C)NC[C@H](O)c1ccc(O)cc1Cl
inactive: Potency [2] | Potency [3] | outcome [6] | Potency [7] | Potency [8] | Potency [9] | Potency [10] | Potency [17] | outcome [11] | Potency [12] | outcome [13] | Potency [14] | outcome [18] | Potency [15]

CCC1(c2ccccc2)C(=O)N(COC)C(=O)N(COC)C1=O
inactive: Potency [2] | Potency [3] | outcome [6] | Potency [7] | Potency [9] | Potency [10] | Potency [17] | Potency [12] | outcome [13] | Potency [14] | outcome [18] | Potency [15]

O=[N+]([O-])c1cccc(CCl)c1
inactive: Potency [1] | Potency [2] | Potency [3] | outcome [6] | Potency [7] | Potency [9] | Potency [10] | Potency [17] | outcome [11] | Potency [12] | outcome [13] | Potency [14] | outcome [18]

CN1COCN(Cc2cnc(Cl)s2)/C1=N\[N+](=O)[O-]
inactive: Potency [1] | Potency [2] | Potency [3] | outcome [5] | Potency [7] | Potency [8] | Potency [9] | Potency [10] | Potency [17] | Potency [12] | outcome [13] | outcome [18] | Potency [15]

CC(C)C(C)(N)C#N (stereo unspecified)
inactive: Potency [1] | Potency [3] | Potency [7] | Potency [8] | Potency [10] | Potency [17] | Potency [12] | outcome [13] | Potency [14] | outcome [18] | Potency [15]

CCOP(=O)(CN(CCO)CCO)OCC
inactive: Potency [2] | Potency [3] | Potency [4] | outcome [5] | outcome [6] | Potency [7] | Potency [8] | Potency [9] | Potency [10] | Potency [17] | outcome [11] | Potency [15]

CNC(=O)O/N=C(/CSC)C(C)(C)C
inactive: Potency [2] | Potency [3] | Potency [4] | outcome [5] | outcome [6] | Potency [7] | Potency [10] | Potency [17] | outcome [11] | Potency [12] | outcome [13] | Potency [14] | Potency [15]
